Source: PubChem BioAssay
An excerpt weighted towards active compounds, which were near 3.2% of everything screened.
DYRK1A inh: rat Dyrk1A kinase inhibitors, primary screen, biochemical, single point, plate reader; Dual specificity tyrosine-phosphorylation-regulated kinase 1A (Rattus norvegicus), Q63470; ADP-Glo luminescence, NFATc1 peptide; inhibition, % at 12.5 µM; 310,000 tested, 0.43% active; AID 504441, 2011; in the data active = inhibition above about 50%;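 also: plate controls were vehicle with enzyme for no effect and no enzyme for full effect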
SMARCA2 activ: SMARCA2 (BRM) function activators, primary screen, cell-based, luminescence, high throughput | activation, % at 9.1 µM | 370,000 tested, 1% active | MG213 cells, MMTV-luciferase reporter, dexamethasone, overnight; in the data active = activation above about 7.8%;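 also: 0% = vehicle wells and 100% = reference activator wells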
Rtt109 HAT inh: inhibitors of C. albicans Rtt109/Vps75 HAT, primary screen, biochemical, ThioGlo CoA-SH fluorescence, plate reader. Histone acetyltransferase RTT109 (Candida albicans (strain SC5314 / ATCC MYA-2876)), …. purified Rtt109/Vps75, 4 h. inhibition, % at 34.9 µM. 330,000 tested, 0.16% active. AID 540336, 2011;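 active = inhibition of at least 50% in every replicate; inconclusive = best replicate reaches 50% inhibition but some replicates fall short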
Target sequence (Q5AAJ8 whole entry, looked up): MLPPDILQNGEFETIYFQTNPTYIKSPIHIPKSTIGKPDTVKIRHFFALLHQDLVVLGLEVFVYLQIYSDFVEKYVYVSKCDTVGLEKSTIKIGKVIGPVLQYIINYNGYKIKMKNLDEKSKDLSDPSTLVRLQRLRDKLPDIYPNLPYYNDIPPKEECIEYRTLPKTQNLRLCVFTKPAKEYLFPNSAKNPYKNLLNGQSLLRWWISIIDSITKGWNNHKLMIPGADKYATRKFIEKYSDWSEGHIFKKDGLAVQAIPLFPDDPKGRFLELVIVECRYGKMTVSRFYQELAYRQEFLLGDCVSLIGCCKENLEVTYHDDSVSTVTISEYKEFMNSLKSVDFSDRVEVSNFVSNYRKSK
CDK5 inh: inhibitors of human CDK5/p35 kinase, primary screen, biochemical, single concentration; Cyclin-dependent kinase 5 (Homo sapiens) + Cyclin-dependent kinase 5 activator 1 (Homo …; Recombinant CDK5/p35, ADP-Glo luminescence, 60 min; inhibition, % at 10 µM; 330,000 tested, 0.01% active; AID 488839, 2010;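 active = highest replicate inhibition of at least 50% and at least 75% of replicates reaching 50%; inconclusive = only one of the two criteria met; inactive = both criteria failed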;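 also: plate controls were DMSO neutral control for no effect and GW8510 at 10 µM for full effect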
esBAF inh: Bmi1 luciferase reporter increase in mESCs, primary screen, esBAF inhibitor project, mouse ES cells, Bmi1 luciferase knock-in, single point; AID 602393, 2012; 24 h; 100% = twice the neutral-well signal; reporter increase, % at 12.5 µM; 350,000 tested, 2% active; in the data active = activation above about 40%; inconclusive = no clear call, values can overlap the other calls;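 also: 0% = median of the plate's neutral control wells and 100% = double that signal; a rise in the Bmi1 reporter signal indicates esBAF inhibition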
dFosB activator: activators of delta FosB homodimer, primary screen, biochemical, fluorescence polarization, TAMRA-CDK5 oligo, single point. Protein FosB (Mus musculus), P13346. purified delta FosB; percent of positive-control signal above neutral wells. activation, % at 25 µM. 340,000 tested, 0.99% active;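 active = mean activation above about 17%, with every replicate also reaching it, limit read from the data, passing the limit was not always enough; inconclusive = only one of the two conditions met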
Target sequence (P13346 whole entry, looked up): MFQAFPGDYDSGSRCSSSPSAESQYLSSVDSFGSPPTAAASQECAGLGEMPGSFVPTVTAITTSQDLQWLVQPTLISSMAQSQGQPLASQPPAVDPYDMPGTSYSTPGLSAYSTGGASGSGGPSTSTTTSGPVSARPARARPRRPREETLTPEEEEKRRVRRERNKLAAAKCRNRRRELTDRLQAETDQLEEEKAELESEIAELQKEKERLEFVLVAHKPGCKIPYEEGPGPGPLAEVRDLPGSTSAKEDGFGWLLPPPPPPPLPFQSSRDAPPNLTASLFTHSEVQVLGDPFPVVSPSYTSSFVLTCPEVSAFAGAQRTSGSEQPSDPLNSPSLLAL
Active calls of the source: *; ? = inconclusive; · = no result shown.

SMILES | DYRK1A inh | SMARCA2 activ | Rtt109 HAT inh | CDK5 inh | esBAF inh | dFosB activator
CCCCc1nc2cc(C(=O)N3CCCC3)ccc2o1 | 0.0 | 0.6 | -0.6 | 3.2 | 34.5 | -3.4
NC(=O)Nc1ccc(C(=O)OCC(=O)c2c[nH]c3ccccc23)cc1 | · | 0.6 | -10.4 | -3.4 | 0.6 | -9.4
COc1ccc(S(=O)(=O)Nc2ccc3c(c2)C(=O)N([C@@H](C)CO)C[C@H](C)[C@H](CN(C)S(=O)(=O)c2cn(C)cn2)O3)cc1 | · | · | · | · | -1.1 | ·
O=C(CCC1CCCN(C(=O)c2cc3ccccc3o2)C1)NCc1ccc(F)c(F)c1 (stereo unspecified) | · | 1.1 | 5.2 | -0.1 | 56.3* | -11.1
O=[N+]([O-])c1ccccc1/C=N/NC1=NCCN1 | -3.7 | -3.0 | -0.1 | -2.9 | · | -8.4
Cc1ccc(C(=O)CNc2ccccc2)cc1 | 3.9 | 3.2 | -10.5 | -0.9 | 62.1* | 0.9
O=[N+]([O-])c1ccc(O)c(/C=N/Nc2ccccc2Cl)c1 | -6.6 | 1.2 | -10.5 | -0.1 | 47.1* | -7.4
O=C(CN(C(=O)c1csnn1)c1ccc(F)cc1)NCc1ccc2c(c1)OCO2 | 0.6 | 0.2 | -10.2 | 0.6 | 49.8* | 5.3
COc1ccc(CCNC(=O)NC23CC4CC(CC(C4)C2)C3)cc1 | 0.9 | -0.8 | -0.4 | 0.6 | 31.0 | -5.3
COc1ccccc1CN1[C@H](C(=O)NCCc2ccncc2)[C@@H](CO)[C@@H]2Cn3c(cccc3=O)[C@@H]21 | · | · | · | · | -1.8 | ·
O=C(C[C@@H]1CC[C@@H]2[C@H](COC[C@H](O)CN2C(=O)Cc2ccccc2)O1)NC1CCCC1 | · | · | · | · | 3.0 | ·
C/C(=N\NC(=O)c1ccc2c(c1)OCO2)c1ccc2c(c1)OCO2 | · | 4.7 | -6.2 | 0.5 | 52.1* | -1.0
Cn1ncc(Cl)c1C(=O)Nc1cccc(Cl)c1 | 24.6 | 0.3 | -1.7 | 1.5 | 3.1 | -6.1
COc1ccc(NC(=S)NC(=O)C2CCC2)cc1 | · | 3.6 | -1.1 | 4.1 | 46.7* | -10.4
Clc1ccc2c(c1)[C@H]1OCC[C@H]1[C@@H](c1ccco1)N2 | 25.0 | 0.8 | 2.2 | 4.4 | 48.4* | -17.0
COc1ccc(S(=O)(=O)Nc2cccc3c2O[C@H](CN(C)C(=O)Nc2ccc4c(c2)OCO4)[C@H](C)CN([C@@H](C)CO)C3=O)cc1 | · | · | · | · | 2.8 | ·
O=C(CSc1cccs1)Nc1cccc2ccccc12 | -6.5 | 2.4 | -0.1 | 0.7 | 71.7* | -5.7
O=C(NCC(F)(F)F)c1ccc(S(=O)(=O)Nc2ccccc2N2CCCC2)cc1 | -1.1 | -3.0 | 4.6 | 2.2 | -3.6 | 53.1*
CSc1cccc(NC(=O)c2[nH]c(C)c(C(C)=O)c2C)c1 | 0.3 | 4.6 | 6.5 | -3.8 | 64.6* | -14.7
Fc1ccc(CNc2ccn3nc(-c4ccccc4)cc3n2)cc1 | · | -1.4 | · | · | 63.9* | ·
Cc1ccc2c(C)c(C(=O)N(C)C(C)c3ccncn3)oc2c1C (stereo unspecified) | 10.5 | -1.4 | 4.7 | -0.5 | 51.2* | -1.3
CC(C)c1ccccc1OCCCCCN1CCOCC1 | · | -3.8 | · | · | -6.9 | ·
CCOc1ccc(C2c3c(oc4cc(C)c(C)cc4c3=O)C(=O)N2CCCN(C)C)cc1OC (stereo unspecified) | 0.9 | -2.0 | 12.1 | -1.4 | 9.9 | 28.7*
CCCCCCCCCCCCCCCCn1cc[n+](CC(C)=O)c1 | 1.7 | · | 111.7* | 4.1 | · | -172.8
Cc1nn(C(=O)c2cc3sccc3[nH]2)c(C)c1C | -0.5 | 1.2 | -25.9 | -0.7 | 84.2* | 1.5
SMILES | DYRK1A inh | SMARCA2 activ | Rtt109 HAT inh | CDK5 inh | esBAF inh | dFosB activator
N#CCC(=O)N/N=C\c1ccccc1OC/C=C/c1ccccc1 | -2.8 | 0.1 | 2.1 | -0.3 | 63.8* | -14.9
Cc1ccc(S(=O)(=O)Nc2ccc3c(c2)C(=O)N([C@H](C)CO)C[C@@H](C)[C@@H](CN(C)C(=O)C2CCCCC2)OCCCC[C@@H](C)O3)cc1 | · | · | · | · | 8.4 | ·
C[C@@H]1CN([C@@H](C)CO)C(=O)Cc2cc(NC(=O)CCN3CCOCC3)ccc2O[C@H]1CN(C)S(C)(=O)=O | · | · | · | · | -3.7 | ·
Cc1ccc(NC(=O)c2cc(-c3cccc(O)c3)on2)cc1C | -3.7 | 5.6 | -2.5 | 1.5 | 49.0* | -3.3
O=C(NC1CCCCCC1)c1cc2c(=O)n3ccccc3nc2s1 | -6.8 | -1.1 | -168.9 | 1.1 | 45.0* | -15.2
C[C@@H]1CN([C@H](C)CO)C(=O)Cc2cc(NS(=O)(=O)c3cccs3)ccc2O[C@H]1CN(C)S(=O)(=O)c1cccs1 | · | · | · | · | -2.7 | ·
c1ccc2c(C3OCC4(CCCCC4)CO3)cccc2c1 | · | 2.2 | · | · | 44.8* | ·
CN(C)CCNC(=O)c1ccccc1-c1cc2ccccc2c(=O)o1 | -1.6 | -2.6 | 6.1 | 0.4 | -0.3 | -8.5
O=C(C[C@@H]1C=C[C@H](NC(=O)C2CCC2)[C@@H](CO)O1)Nc1nccs1 | · | · | · | · | 0.5 | ·
COc1ccc(OC)c(NC(=O)c2cn(C)c(=O)c3cc(OC)c(OC)cc23)c1 | 3.0 | -2.9 | -3.5 | 1.4 | -3.2 | 5.0
CCC(=O)Nc1ccc2c(c1)C(=O)N(C)[C@@H]1CC[C@H](CC(=O)NC3Cc4ccccc4C3)O[C@@H]1CO2 | · | · | · | · | 0.8 | ·
COCC#Cc1ccc2c(c1)O[C@H](CN(C)CC1CCOCC1)[C@@H](C)CN([C@@H](C)CO)S2(=O)=O | · | · | · | · | -0.5 | ·
C=C(C)C1CC=C(C)/C(=N/NC(=O)c2cccs2)C1 (stereo unspecified) | 0.9 | 1.9 | -5.6 | -1.0 | 42.5* | -4.9
COc1cccc(NC(=O)C2Cc3ccccc3CN2C(=O)c2ccco2)c1 (stereo unspecified) | -7.2 | 5.6 | 5.9 | 1.0 | 57.2* | -8.7
O=c1cc(-c2cccc(Cl)c2)oc2cccc(O)c12 | 5.5 | 1.3 | 11.9 | -1.4 | 38.7 | 4.1
COc1ccc(C2CC(=O)c3c(O)cc(O)cc3O2)cc1O (stereo unspecified) | 28.0 | 5.3 | -11.8 | 1.4 | 52.0* | 1.5
COc1ccccc1CNC(=O)C[C@H]1CC[C@@H]2[C@H](COC[C@H](O)CN2C(=O)Nc2ccc(Cl)cc2)O1 | · | · | · | · | 43.2* | ·
Cc1nnc(Oc2ccccc2)c2ccccc12 | 2.4 | 3.4 | -0.8 | 1.4 | 18.1 | -8.0
CC(C)C(=O)N=c1sc2cccc(F)c2n1C | 4.7 | 7.4 | -4.4 | -0.1 | 2.4 | -3.9
Cc1cccc(N2CCc3c2nc2ccc(Br)cc2c3N)c1 | 0.5 | -1.4 | 2.5 | 0.1 | 4.5 | 33.4*
CCC(=O)N(C)C[C@H]1Oc2cc(C#CC3CC3)ccc2S(=O)(=O)N([C@H](C)CO)C[C@@H]1C | · | · | · | · | -5.8 | ·
CNC[C@H]1Oc2ccc(N)cc2C(=O)N([C@H](C)CO)C[C@@H]1C | · | · | · | · | -1.3 | ·
COc1nc(-c2ccccc2)ccc1-c1noc(-c2ccccc2)n1 | 7.5 | 2.6 | 0.9 | 1.3 | 43.7* | -8.2
CC(C)(C)c1cc(C(c2cccnc2)N2CCN(CCO)CC2)cc(C(C)(C)C)c1O (stereo unspecified) | 2.6 | -0.6 | 91.9* | 5.3 | -7.0 | -4.6
